Measured values from PubChem BioAssay AID504652 (National Center for Advancing Translational Sciences (NCATS), 2011).
“And” between values parts separate entries of the source, which are not always exact repeats. Equal entries are not always repeated. Among all 360,000 compounds or so, about 11,000 (3.1%) were called active. No stated cut-off is given here; in the data, active means activity change below about -30%; inactive means the rest. The list comes from a sample in which actives are over-represented; it also holds similar structures and randomly drawn compounds. A structure can be active in one record and inactive in another.

These molecules were tested against D(1A) dopamine receptor (Homo sapiens) (UniProt P21728) (assay: Antagonist of Human D 1 Dopamine Receptor: qHTS). Settings: HEK293 TREx D1 cells, calcium flux, dopamine EC80; at 10 µM; stronger effect = lower value.
Procedure, shortened: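 Tetracycline-induced HEK293 T-REx cells with force-coupled D1 receptor were loaded with a no-wash calcium dye. Compound was added after a 10 s baseline and read kinetically for 180 s; EC80 dopamine was then added and calcium flux followed another 180 s.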
On the % scale 0 is the no-effect control and ±100 the full control effect.

Chain of D(1A) dopamine receptor (Homo sapiens) (P21728 whole entry, looked up): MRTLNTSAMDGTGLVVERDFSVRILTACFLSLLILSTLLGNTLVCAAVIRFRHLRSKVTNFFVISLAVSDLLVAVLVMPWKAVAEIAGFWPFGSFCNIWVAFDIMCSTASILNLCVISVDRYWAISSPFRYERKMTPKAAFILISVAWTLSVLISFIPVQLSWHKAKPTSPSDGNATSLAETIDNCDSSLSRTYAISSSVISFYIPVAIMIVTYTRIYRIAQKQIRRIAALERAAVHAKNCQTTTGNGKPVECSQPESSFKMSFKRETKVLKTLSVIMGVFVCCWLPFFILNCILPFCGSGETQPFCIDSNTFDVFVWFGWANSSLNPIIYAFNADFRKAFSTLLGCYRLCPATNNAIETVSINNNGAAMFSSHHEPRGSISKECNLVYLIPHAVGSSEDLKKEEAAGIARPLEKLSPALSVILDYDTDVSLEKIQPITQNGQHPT

Compound	activity change, negative = inhibition
Cc1ccc(S(=O)(=O)N(Cc2nc(-c3ccc(Cl)cc3)no2)C2CCCCC2)cc1	-2.35% (inactive)
CC1CCN(C(=O)c2cccc(S(=O)(=O)N3CCCc4ccccc43)c2)CC1	-43.6% (active)
CCNS(=O)(=O)c1cc(-c2nnc(Nc3cccc(C(F)(F)F)c3)c3ccccc23)ccc1C	-6.09% (inactive)
CCn1nc(C)c(NC(=O)/C=C/c2ccc(OC)c(COc3ccc(Br)cc3)c2)c1C	-39.8% (active)
O=C(CCCN=C1NS(=O)(=O)c2ccccc21)OCC(=O)c1ccc(F)c(F)c1	-64.4% (active)
COc1ccccc1CNc1ccc(-c2nc(-c3ccccc3C)no2)cc1[N+](=O)[O-]	-10.5% (inactive)
CSc1ccccc1NC(=O)CCS(=O)(=O)c1nc(-c2cccs2)cc(C(F)(F)F)n1	2.34% (inactive)
Cc1ccc(Nc2ccc3cc(S(=O)(=O)N4CCCCC4)ccc3n2)cc1F	-15.5% (inactive)
CC(C)n1ncc2c(C(=O)Nc3ccc(CC#N)cc3)cc(C3CC3)nc21	-2.28% (inactive)
O=C(NCCc1ccc(Cl)cc1)c1ccc2nc(CCc3ccccc3)oc2c1	-1.03% (inactive)
COc1ccc(S(=O)(=O)N(CC(=O)NCc2ccco2)c2ccc(F)cc2)cc1	-3.07% (inactive)
Cc1ccccc1CNC(=O)c1cccc(NC(=O)c2nsc3ccccc23)c1	3.86% (inactive)
CCN(CC)CCN(C(=O)c1cc(Cl)sc1Cl)c1nc2cc3c(cc2s1)OCO3	-2.46% (inactive)
CCOc1ccc(NC(=O)c2cc3c(=O)n(Cc4cccs4)ccc3nc2C)cc1	2.95% (inactive)
CCc1nnc(NC(=O)c2ccc(S(=O)(=O)NC3CCCCC3)cc2)s1	1.91% (inactive)
S=C(NCC1COc2ccccc2O1)Nc1ccc(Br)cc1 (centres undefined)	-47.7% (active)
COC(=O)c1ccccc1NC(=O)c1ccc2c(=O)n3c(nc2c1)CCCCC3	5.25% (inactive)
CCC(C(=O)OCC(=O)Nc1c(Cl)cc(Cl)cc1Cl)c1ccccc1 (centres undefined)	-5.4% (inactive)
Cc1cccc2c(=O)cc(CSc3ccccc3NC(=O)C(C)C)[nH]c12	-2.11% (inactive)
CN(CC1CCCO1)S(=O)(=O)c1ccc(C(=O)Nc2ccc(F)cc2)cc1 (centres undefined)	-41.6% (active)
CC(Nc1nc(C(F)(F)F)nc2ccccc12)c1cccs1 (centres undefined)	-20.1% (inactive)
Cc1ccc(N=C2NC(=O)/C(=C/C=C/c3ccco3)S2)cc1C	-15.5% (inactive)
COc1cccc(-c2nc(CS(=O)(=O)CC(=O)N3CCN(c4cc(C)ccc4C)CC3)c(C)o2)c1	-16.9% (inactive)

Compound	activity change, negative = inhibition
CC(=O)N1C(=O)/C(=C2\SC(=S)N(NC(=O)c3ccc(O)cc3)C2=O)c2ccccc21	2.62% (inactive)
O=c1cc(CCl)nc2scc(-c3ccccc3)n12	-12.4% (inactive)
COCCNC(=O)c1onc(CSc2cccc(C)c2)c1C(=O)O	2.03% (inactive)
CC(=O)c1ccc(NC(=O)c2ccc(-n3cncn3)c([N+](=O)[O-])c2)cc1	2.28% (inactive)
COc1ccc(C(CC(=O)Nc2ccc(C)cc2)NC(=O)C(F)(F)F)cc1 (centres undefined)	-43.5% (active)
COc1ccc(OC)c(NC(=O)CSc2nc3ccccc3nc2N2CCCCC2)c1	-1.47% (inactive)
CCC1CCCCN1S(=O)(=O)c1ccc(NC(=O)c2cc(=O)c3ccccc3o2)cc1 (centres undefined)	-15.6% (inactive)
O=C(CSCc1cnn(-c2ccccc2)c1-n1cccc1)NCc1ccc(Cl)cc1	5.55% (inactive)
CCN(CC)S(=O)(=O)c1nnc(NC(=O)COc2ccccc2Cl)s1	1.29% (inactive)
CCCCN1C(=O)c2[nH]nc(-c3ccccc3O)c2C1c1cccc(OCc2ccccc2)c1 (centres undefined)	6.88% (inactive)
CC1CCN(c2nc3ccc(C(=O)N4CCN(c5ccccc5)CC4)cc3s2)CC1	4.36% (inactive)
COC(=O)[C@@H](NC(=O)Nc1cc(Cl)ccc1C)C(C)C	-41.7% (active)
CCc1ccc(NC(=O)c2sc3nc4c(cc3c2N)CN(CC)CC4)cc1	-15.6% (inactive)
Cc1cc(Nc2ccccc2)n(C(=O)c2ccc(N)cc2)n1	-35.8% (active)
Cc1c(C)n(Cc2ccc(Cl)cc2)c2ccc(C(=O)N3CCN(c4ccccc4F)CC3)cc12	-18.2% (inactive)
O=c1cc2nc(-c3ccccc3)nc(SCCOc3ccc(Cl)cc3)n2[nH]1	-2.6% (inactive)
O=C(NCc1ccncc1)c1ccc(NS(=O)(=O)c2cccc([N+](=O)[O-])c2)cc1	-49% (active)
CC(=O)c1sc(N2C(=O)c3oc4ccccc4c(=O)c3C2c2ccc(C)cc2)nc1C (centres undefined)	1.92% (inactive)
Cn1nc(C(F)(F)F)c2cc(NC(=O)OCC(C)(C)C)sc21	-42.5% (active)
COCCCNC(=S)NC(=O)c1ccc([N+](=O)[O-])cc1	5.38% (inactive)
CC(C)Cc1nnc(NC(=O)CCc2ccccc2)s1	3.92% (inactive)
CCOC(=O)c1cc2c(=O)n3ccccc3nc2n(CC2CCCO2)c1=NC(=O)c1ccccc1F (centres undefined)	7.85% (inactive)
COc1ccccc1CNC(=O)c1ccc(CS(=O)c2ccccc2Cl)o1 (centres undefined)	-4.03% (inactive)

Compound	activity change, negative = inhibition
Cc1ccc(NS(=O)(=O)c2cn(C)c(=O)n(C)c2=O)c(C)c1	-34.8% (active)
CCS(=O)(=O)N1CCc2cc(C(=O)NCc3ccc(C)cc3)ccc21	-4.2% (inactive)
COc1ccc(CNC(=O)c2cc3c(=O)[nH]c4ccc(C)cc4c3s2)c(OC)c1	1.68% (inactive)
Cc1cc(OC(C)C(=O)Nc2sc3c(c2C(N)=O)CCCC3)ccc1Cl (centres undefined)	3.29% (inactive)
O=C(O)CS/C(=C\c1ccc(F)cc1)c1nc2ccccc2s1	-33.3% (active)
COc1cccc(C2C(C(=O)Nc3ccc(C)cc3C)=C(C)Nc3c(C(=O)Nc4ccccc4)cnn32)c1 (centres undefined)	0.0774% (inactive)
O=C(O)c1cc(S(=O)(=O)N(Cc2ccccc2)c2cccc(C(F)(F)F)c2)ccc1Cl	3.45% (inactive)
Clc1ccc(-c2cc(COc3ccccc3)no2)cc1Cl	1.76% (inactive)
COc1cc(NC(=O)CN2CCN(S(=O)(=O)c3ccc(Br)cc3)CC2)cc(OC)c1	-5.38% (inactive)
O=C(CC(c1cccs1)N1Cc2ccccc2C1=O)Nc1ccc(F)c(F)c1 (centres undefined)	-0.399% (inactive)
Cc1ccc(Cl)cc1NC(=O)Cc1ccc(-n2c(C)nc3cccnc32)cc1	13% (inactive)
O=[S+]([O-])(c1ccc(OC(F)(F)F)cc1)N1CCN([S+](=O)([O-])c2ccc3c(c2)OCCO3)CC1	-7.55% (inactive)
COc1ccc(-c2csc(-c3c(N)c(C(=O)c4ccc(OC)c(OC)c4)n4ccccc34)n2)cc1	-1.18% (inactive)
COc1cc(/C=N/O)ccc1OCc1ccc([N+](=O)[O-])cc1	-35.1% (active)
CCN(CC(=O)Nc1ccc(S(=O)(=O)N2CCCC2)cc1)CC(=O)Nc1cccc(OC)c1	-18.1% (inactive)
CCOc1ccccc1C(=O)NCC(c1ccc(N(C)C)cc1)N1CCCC1 (centres undefined)	-18.8% (inactive)
O=c1cc(Cn2nnc(-c3ccc(Cl)cc3)n2)nc2sccn12	-32.8% (active)
Cc1cccc(NC(=O)c2ccc(F)c(S(=O)(=O)N(C)C3CCCCC3)c2)c1	4.16% (inactive)
CCCSc1ncc(Cl)c(C(=O)Nc2sc3c(c2C(=O)NCCOC)CCCC3)n1	3.43% (inactive)
COc1ccc(NC(=O)CSc2nnc(-c3cccs3)n2Cc2ccco2)cc1OC	8.42% (inactive)
O=C(CCc1nc(CN2CCN(S(=O)(=O)c3ccc(Cl)cc3)CC2)no1)N1CCCCC1	-4.7% (inactive)
CC(C)(CCl)C(=O)Nc1ccc(Sc2ccc(F)cc2)cc1	-27.2% (inactive)
COC(=O)c1cc(NC(=O)c2cnc(SC)nc2-c2ccccc2)cc(C(=O)OC)c1	-16.6% (inactive)

Compound	activity change, negative = inhibition
Cc1ccc2ncc(C(=O)Nc3ccc(OC(F)(F)F)cc3)c(=O)n2c1	0.312% (inactive)
CNC(=O)c1sc(Nc2ccc(OCc3ccccc3)cc2)nc1C	-6.26% (inactive)
Cc1ccc2onc(CC(=O)N3CCN(c4ccc(Cl)cc4)CC3)c2c1	-0.0287% (inactive)
Cc1ccc(Cl)cc1N1CCN(S(=O)(=O)c2cc3[nH]c(=O)c(=O)[nH]c3cc2C)CC1	1.65% (inactive)
Cc1ccc(NC(=O)CN2c3ccccc3S(=O)(=O)c3ccccc32)cc1F	-3% (inactive)
Nc1nnn(CC(=O)N/N=C/c2ccc(O)cc2)n1	-2.2% (inactive)
CCc1cccc(-n2nnc(-c3nsc(NC(=O)c4ccc(C)cc4)n3)c2C)c1	16.6% (inactive)
O=S(=O)(NCCCN1CCOCC1)c1ccc(F)c(Cl)c1	-34.6% (active)
Cc1cc2c(cc3c(SCc4nc(-c5ccccc5)oc4C)nnc(C)n32)o1	-21.6% (inactive)
COc1cccc(COc2ccc(N(C)S(=O)(=O)c3ccccc3)cc2)c1	-1.51% (inactive)
C=C1c2cc(CC)ccc2NC(=O)N1c1ccc(C)cc1	-37.2% (active)
Cc1ccc2nc(COc3ccc(NC(=O)COc4ccccc4F)cc3)cc(=O)n2c1	0.203% (inactive)
Cc1cccc(NC(=O)c2nc(S(=O)(=O)Cc3ccccc3)ncc2Cl)c1	-28.7% (inactive)
S=C(Nc1ccc(Br)cc1Cl)NC1CCN(Cc2ccccc2)CC1	-18.2% (inactive)
CCCOc1ccc(C(=O)Nc2ccc3oc(-c4cccc(Cl)c4Cl)nc3c2)cc1	6.25% (inactive)
CCOC(=O)C1CCN(c2csc3ccc(C)cc3c2=O)CC1	6.24% (inactive)
O=C(Nc1ccc(F)cc1)C1CCN(C(=O)c2ccc([N+](=O)[O-])cc2)CC1	-37.8% (active)
O=C(CCn1ccc2cc(S(=O)(=O)N3CCCC3)ccc21)NCc1cccc(Cl)c1	11.5% (inactive)
Cc1n[nH]c(C)c1S(=O)(=O)N1CCCC(C(=O)Nc2ccc(Br)cc2)C1 (centres undefined)	2.22% (inactive) and -57.1% (active)
Cc1ccc(-n2c(C)cc(/C=N/Nc3ccc([N+](=O)[O-])cn3)c2C)c(C)c1	-44.1% (active)
